Results taken from ChEMBL document CHEMBL3988442, “University of Dundee, Small-Polar-MMV Screening Library” (2021).
In all, about 48,000 compounds went through this assay and about 13,000 (27%) showed an effect of 50% or more. This is one part of the list.

System: Wolbachia pipientis
Test: Anti-Wolbachia Cell-Based Screen
Assay type: functional
Set-up: scale not given: in the data most compounds retested in dose-response had high values
Conditions: 5 µM

| Compound | Percent Effect [%] |
| --- | --- |
| Cn1ccnc1SCC(=O)NCCC1CCCO1 (configuration not stated) | 1.622 |
| Cn1c(=O)oc2ccc(NC(=O)N3CCSCC3)cc21 | -14.24 |
| Cc1cc(C)n(CC2CCCCN2C(=O)c2cnn(C)c2)n1 (configuration not stated) | -4.108 |
| Cc1noc(C)c1CC(=O)N1CC[C@@](C)(O)[C@H](Oc2ccccc2)C1 | 138.5 |
| Cc1nn(C)c(Oc2ccc(Cl)cc2)c1CN1CCOC(CN)C1 (configuration not stated) | -15.91 |
| CN(C)c1ccc(C(=O)NCc2csc(Br)c2)cn1 | 132.1 |
| Cc1nnc(CN(C)CCCOc2ccc(Cl)cc2)o1 | -9.497 |
| Cc1cc(S(=O)(=O)NCC(C)(C)N)c(F)cc1F.Cl | 106.9 |
| Cn1c2c(ccc1=O)CCN(Cc1ccoc1)CC2.O=C(O)C(F)(F)F | 97.4 |
| CCCN(Cc1cccnc1)C(=O)C1CCNC1 (configuration not stated) | -6.629 |
| CCSCc1ccnc(NC(=O)C2CCOC2)c1 (configuration not stated) | 20.8 |
| CC(C)[C@H](NC(=O)NC1CCS(=O)(=O)C1)C(=O)NCc1ccccc1Cl (some centres not stated) | -0.7444 |
| COCC1CN(c2ccc3c(Cl)ccnc3c2F)CCO1 (configuration not stated) | -23.97 |
| CC(C)=CCC1(C(=O)O)CCCN(c2ccnc(C)n2)C1 (configuration not stated) | -9.118 |
| CC(NCc1cc2cc(F)ccc2o1)c1nnc2n1CCCC2 (configuration not stated) | -7.412 |
| CC(C)NC(=O)NCCCOC1CCOCC1 | -1.893 |
| COc1cc(Cl)c(C)cc1NC(=O)CNc1ccn(CC(N)=O)n1 | -71.24 |
| Cc1cc(NCc2cc3n(n2)CCCN(C(=O)C2CCC2)C3)nc(N)n1 | 111.3 |
| Cc1cccc(CCC(=O)NCC2CCCN2c2cccnn2)c1 (configuration not stated) | 7.373 |
| CC(=O)N[C@H]1C[C@@H](c2nc(-c3ccc4c(c3)OCO4)no2)N(C)C1 | -4.728 |
| COCc1ccccc1C(=O)NS(=O)(=O)CCCC#N | -8.648 |
| c1nc(N2CCCC(Cn3cncn3)C2)c2sccc2n1 (configuration not stated) | 164.6 |
| CCN(Cc1ccncc1)c1cc(C2CCN2C(C)=O)nc(C)n1 (configuration not stated) | 128.1 |

| Compound | Percent Effect [%] |
| --- | --- |
| O=C1O[C@@H]2CN(CCc3ccccc3)C[C@@H]2N1CCCN1CCOCC1 | -3.811 |
| CCN(CCc1nc2cc(C)ccc2[nH]1)C(=O)COC | 16.32 |
| NC(=O)CN1CCC(NC(=O)N2CCCC2c2ccncc2)CC1 (configuration not stated) | -10.76 |
| COCCC1(CNC(=O)NCC2CCCN(C)C2)CCC1 (configuration not stated) | 8.648 |
| CS(=O)(=O)N1CC2(CCCN2Cc2ccc(Cl)cc2)Cc2ccccc21 (configuration not stated) | 113.6 |
| CCO[C@@H]1CC[C@H]2[C@H]1OCCN2C(=O)c1ccc(OC)c(F)c1 | -22.06 |
| CCc1nnsc1C(=O)N1CCOC(c2nc(C(C)C)n[nH]2)C1 (configuration not stated) | 112.8 |
| COCC1CN(Cc2ccoc2)Cc2cn(CC3CCCC3)nc21 (configuration not stated) | -3.642 |
| Cc1nc(CN2CCCC(N(C)CCc3ccncc3)C2)no1 (configuration not stated) | -4.077 |
| CCN(CC)C(=O)CCCNC(=O)Cc1nc(-c2ccco2)oc1C | -23.46 |
| CCC(CNC(=O)C1CC1)(OC)c1ccccc1 (configuration not stated) | -6.712 |
| CCCn1cnnc1CNC(=O)CC1C(=O)NCCN1CC=C(C)C (configuration not stated) | 0.5151 |
| CN1CCC2(CC1)CN(C)C(=O)C[C@@H]2C(F)(F)F | -12.83 |
| CC(=O)N1Cc2nccn2CC(CNC(=O)c2ccnnc2)C1 (configuration not stated) | -11.54 |
| Cc1nc2ccccc2nc1CN1CCCC1Cn1cccn1 (configuration not stated) | 15.41 |
| O=C1OC2(CCNCC2)CN1CC(=O)N1CCC1c1cccs1 (configuration not stated) | -13.03 |
| CC(C)COC(=O)N1CCN(C(=O)c2ccc3nccn3c2)CC1 | -2.651 |
| CC(=O)N(C)CC(=O)NCC1(c2cccc(C)c2)CCCC1 | -4.333 |
| CNc1ncccc1C(=O)N1CCCC2(CCN(C)CC2)CC1 | -1.008 |
| COC1CCCN(CCCc2cn[nH]c2)C1 (configuration not stated) | -27.42 |
| O=C(C[S+]([O-])Cc1csc(C2CCCC2)n1)Nc1ccccc1 (configuration not stated) | 0.09199 |
| CC(C)c1noc(C(C)N2CCC(c3nc4ccccc4o3)CC2)n1 (configuration not stated) | 1.795 |
| Cc1ncc(CN2CCOCC2)c2cc(C(=O)c3ccc(Br)cc3)oc12.Cl | 126.2 |

| Compound | Percent Effect [%] |
| --- | --- |
| CN1CCN([C@@H]2CN(C(=O)CCOc3ccccc3)C[C@H]2O)CC1 | 98.51 |
| CC(Cc1cnccn1)NC(=O)COc1ccc(F)cc1F (configuration not stated) | 0.5787 |
| COc1ccccc1-n1nc(CC(C)C)nc1CSc1nnc(N)s1 | 106.5 |
| CCc1nc(C2CCCN2Cc2nnc(Cc3ccccc3)o2)no1 (configuration not stated) | 6.131 |
| CCCOC1CCCN(c2ncnc3c2CCN(C(=O)C2CC2)C3)C1 (configuration not stated) | 1.517 |
| CN(C)C(=O)NCc1nnc2n1CCN(Cc1ccsc1)C2 | 3.865 |
| Cc1cc(N2CCC(O)(CN(C)C(=O)CCCN)C2)c2cnccc2n1 (configuration not stated) | 106 |
| COCc1ccc(C(=O)N2CCN(CC3CC3)[C@@H]3CS(=O)(=O)C[C@@H]32)o1 | -14.33 |
| CC(NC(=O)Cn1cccn1)c1ccc2c(c1)OCCCO2 (configuration not stated) | -3.831 |
| CCC(C(=O)NC(C)(C)C)n1cccc(OC)c1=O (configuration not stated) | -8.788 |
| Cc1cc(C(=O)N2CCC(C)CC2)ccc1NS(C)(=O)=O | 7.517 |
| CCCN1CCc2nc(SCc3ccccc3)[nH]c(=O)c2C1 | 19.11 |
| CCn1cc2c(n1)CN(S(=O)(=O)Cc1ccccc1)CC2COC (configuration not stated) | 10.82 |
| Cc1cccc(C(=O)N2C[C@@H]3CCN(C(C)C)C[C@@H]3C2)c1.O=C(O)C(F)(F)F | -3.353 |
| O=C(NCCNS(=O)(=O)c1cc(F)cc(F)c1)c1ccoc1 | 3.11 |
| Cc1c[nH]nc1C1CCCN(c2cnccn2)C1 (configuration not stated) | 152.5 |
| Cc1ccc2c(n1)N(Cc1csc(C)n1)CCN(C1CCOC1)C2.O=C(O)C(F)(F)F.O=C(O)C(F)(F)F (configuration not stated) | 9.97 |
| CCn1cc(NC(=O)CN2C(=O)CC(C)(C)c3ccccc32)cn1 | 116.8 |
| CC(C)c1nccn1CCCNC(=O)c1ccc(-c2cnn(C)c2)nc1 | 3.735 |
| N#Cc1cn(CCCN2CCc3ccccc32)c(=O)[nH]c1=O | 7.257 |
| CNC(=O)N1Cc2cc(F)ccc2C2(CCN(C)CC2)C1.Cl | 3.324 |
